± gives the standard deviation of the averaged measurements.
system: AEK1 (Tb927.3.2440); assay: percent reduction in TR-FRET probe signal relative to DMSO control; higher = stronger displacement of ATP-site probe (binding); details: 1 µM; incubation time 1 h

Row | Structure (SMILES) | percent reduction in TR-FRET probe signal [%]
1 | CCNC(=O)Nc1ccc(-c2nc3c(c(N4CCOC[C@@H]4C)n2)CCN(C2COC2)C3)cc1 | 13.6 ± 12
2 | CO[C@@H](C)Cn1c(=O)n(C)c2cnc3ccc(-c4cncc(C(C)(C)O)c4)cc3c21 | 3.02 ± 4.9
3 | CCNc1nc(Nc2cc(F)c(C(=O)N3CCOCC3)cc2OC)ncc1C(F)(F)F | 11.9 ± 11
4 | CN([C@@H](Cc1ccc(OS(=O)(=O)c2cccc3cnccc23)cc1)C(=O)N1CCN(c2ccccc2)CC1)S(=O)(=O)c1cccc2cnccc12 | 0.31 ± 8.8
5 | CC1(COc2ccc3c(c2)ncn3-c2ccc3cccc(N4CCC(N)CC4)c3n2)COC1 | 18.8 ± 11
6 | CCOc1cc(C(=O)N2CCC(N3CCN(C)CC3)CC2)ccc1Nc1ncc2c(n1)N(C1CCCC1)c1ccccc1C(=O)N2C | -3.15 ± 9.5
7 | Cl.Cl.c1cc(-c2cnn3cc(-c4ccc(OCCN5CCCCC5)cc4)cnc23)ccn1 [Dorsomorphin 2HCl] | -8.77 ± 4.9
8 | Cn1c(Nc2ccc(C(F)(F)F)cc2)nc2cc(Oc3ccnc(-c4ncc(C(F)(F)F)[nH]4)c3)ccc21 | 34 ± 20
9 | CN(c1ncccc1CNc1nc(Nc2ccc3c(c2)CC(=O)N3)ncc1C(F)(F)F)S(C)(=O)=O | 46.8 ± 0.66
10 | CN(C)S(=O)(=O)c1ccc2c(c1)/C(=C/c1cc3c([nH]1)CCCC3)C(=O)N2 | 43.6 ± 21
11 | O=C1c2ccc(Nc3ccc(F)cc3F)cc2CCc2ccc(OC[C@H](O)CO)cc21 [Skepinone-L] | -1.27 ± 10

From the supplement of paper PMC10720658
